Screens: PubChem BioAssay, several laboratories
Hits are enriched below; roughly 1.9% of the tested compounds scored in any of these assays.
N-glyco inh: N-linked glycosylation inhibition; D54 ERlucT glycosylation luciferase reporter, 24 h; percent of 100 nM tunicamycin response; reporter increase, % at 12.5 µM; hit rate 0.23% among 360,000; AID 588692;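 active means mean luciferase reporter signal, scaled so untreated is 0 and the glycosylation-blocking control 100, at or above a set limit in every replicate; inconclusive means mean reaches the limit but not every replicate does; inactive means mean below the limit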;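 further: luciferase carries N-glycosylation sites so blocking glycosylation raises the light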
NSD2 inh: blocks human histone methyltransferase NSD2. O96028. NSD2 peptide methylation, AlphaScreen, 120 min. inhibition, % at 12.5 µM. hit rate 0.54% among 310,000; in the data active means inhibition above about 50%
CaV13 ICDI inh: Primary screen for inhibitors of IQ motif and Ca2+-dependent inactivation inhibitor domain binding in CACNA1D, Förster resonance energy transfer in living cells, …; HEK cells, CFP/YFP FRET ICDI-IQ, plate reader, 10 min; percent FRET-ratio fall versus neutral wells; inhibition, % at 12.3 µM; hit rate 0.098% among 340,000; AID 743397;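 active means mean replicate inhibition of at least 30% and at least 1% of replicates passing that level; inconclusive means only one of the two criteria is met; inactive means neither criterion is met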
Vif imaging: blocks HIV Vif function; HEK293T cells, Vif self-association by quenched fluorescence, imaging, 24 h; inhibition, % at 7.49 µM; hit rate 0.35% among 340,000; AID 602346; in the data active means inhibition above about 50%, passing the limit was not always enough; inconclusive means no clear call, values can overlap the other calls; inactive means below about 31%
ATG4B inhibitor: inhibitors of human ATG4B cysteine protease | ATG4B cleavage of LC3-PLA2, NBD-HPC fluorescence, 1 h | hit rate 0.51% among 340,000 | Q9Y4P1 | inhibition, % at 8.33 µM; in the data active means inhibition above about 40%
Pemphigus Ab inh: human desmoglein-3 autoantibody binding inhibition; P32926; DSG3-coupled beads, scFv-anti-DSG3-GFP binding, flow cytometry; hits give low values; binding (percent of control), % at 10 µM; hit rate 0.48% among 310,000;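 active means binding more than 3 SD below its plate's average and above zero; inconclusive means below that plate limit but binding exactly zero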;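 further: hits lower antibody fragment binding to DSG3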
Alpha artifact: counter-screen for NSD2 inhibitors: AlphaScreen artifacts. shares compounds with NSD2 inh. AlphaScreen artifact counterscreen, preloaded methylated H4 peptide. AC35, µM (highest dose often 10 µM). hit rate 9.4% among 1,500; call rule not given here
Of the large screens only hits and unclear results are named; the others gave an inactive call (follow-up assays come after a bar, where shown).

O=C(NC1CCCC1)c1cc(-c2ccc(Cl)cc2Cl)on1	NSD2 inh 89 (no result: Pemphigus Ab inh) | Alpha artifact inactive
Cc1nc2oc3c(NCC4CCCO4)ncnc3c2c2c1COC(C)(C)C2 (stereo not drawn)	none
O=c1ccc(-c2ccc([N+](=O)[O-])cc2)nn1-c1ccccc1	none
Cn1c(=O)c2c(nc(CN3CCC(C(N)=O)CC3)n2Cc2c(Cl)cccc2Cl)n(C)c1=O	Pemphigus Ab inh inconclusive
COc1cc(N(C(C)=O)c2ccc(O)c(C(=O)O)c2)c2ncccc2c1	NSD2 inh 86 (no result: ATG4B inhibitor) | Alpha artifact inactive
O=C(/C=C/c1ccc([N+](=O)[O-])cc1)N1CCN(S(=O)(=O)c2cccs2)CC1	none
CCN(CC)CC(C)(C)C(=O)/C=C/c1ccc(/C=C/C(=O)C(C)(C)CN(CC)CC)cc1	NSD2 inh 101.1 (no result: Pemphigus Ab inh) | Alpha artifact inactive
Cc1nc(NS(=O)(=O)c2ccccc2)sc1NC(=O)Nc1ccc(Cl)cc1	none
O=C(CSc1nc2ccccc2s1)Nc1cc(S(=O)(=O)N2CCOCC2)ccc1O	none
CCCCn1c(N)c(C(=S)NC(=O)CC(C)C)c(=O)n(C)c1=O	none (no result: NSD2 inh, CaV13 ICDI inh)
O=C(COC(=O)c1ccc([N+](=O)[O-])s1)Nc1ccccc1	NSD2 inh 69.3 | Alpha artifact inactive
CNc1ccc(Br)cc(C(=O)/C=C/c2cccc(OC)c2OC)c1=O	NSD2 inh 51.1, Vif imaging 74.6 | Alpha artifact inactive
COc1ccc(N2CCN(CC(=O)Nc3ncc(C)s3)CC2)cc1	none
O=C(C=Cc1ccccc1)c1cc(Br)ccc1O	NSD2 inh 53.7, Vif imaging inconclusive | Alpha artifact inactive
COc1ccccc1CN(Cc1cc2cc3c(cc2[nH]c1=O)OCCO3)Cc1nnnn1Cc1ccco1	NSD2 inh 60 | Alpha artifact inactive
O=C(Nc1nnc(SCC(=O)N2CCOCC2)s1)C1CC(=O)N(c2ccc(F)cc2)C1 (stereo not drawn)	none
O=S(=O)(c1ccc2c(c1)nc1n2CCC1)N1CCOCC1	NSD2 inh 92 | Alpha artifact inactive
Cc1[nH]n(-c2ccccc2)c(=O)c1C(C[N+](=O)[O-])c1ccc(Cl)cc1 (stereo not drawn)	NSD2 inh 100.1 | Alpha artifact inactive
COc1cc(-c2nnn(Cc3ccccc3C)n2)cc(OC)c1OC	NSD2 inh 54 | Alpha artifact inactive
COc1ccc(C2/C=C\CN(S(=O)(=O)c3ccc4ccccc4c3)CC(=O)N2Cc2ccc(F)cc2)cc1 (stereo not drawn)	none (no result: NSD2 inh)
Cc1ccccc1Nc1nc(N)nc(CSc2nnc3sc4ccccc4n23)n1	NSD2 inh 66 | Alpha artifact inactive
CC1(C)Cc2c(c(-c3ccco3)[nH]c(=O)c2C#N)CS1	NSD2 inh 94 | Alpha artifact inactive
O=C(CCCCCN1C(=O)C2C3C=CC(C3)C2C1=O)Nc1ccc(Cl)cc1 (stereo not drawn)	none (no result: N-glyco inh, CaV13 ICDI inh, Vif imaging, ATG4B inhibitor, Pemphigus Ab inh)
Cc1cc(N2CCN(S(=O)(=O)c3ccc(Cl)cc3)CC2)c2ccccc2n1	none (no result: CaV13 ICDI inh)
COc1ccc2c3c(cccc13)N(C)N=C2C	NSD2 inh 72 | Alpha artifact inactive
CC(C)(C)NC(=O)C(c1ccco1)N(C(=O)Cn1nnc(-c2ccc(F)cc2)n1)c1ccccc1F (stereo not drawn)	NSD2 inh 50 | Alpha artifact inactive
Cc1ccc(CC(=O)Nc2nncs2)cc1	NSD2 inh 57 | Alpha artifact inactive
CC(Nc1cccc2ccccc12)C(=O)N/N=C/c1ccccn1 (stereo not drawn)	NSD2 inh 131.7 | Alpha artifact inactive
CCOC(=O)C1=C(C)N=c2s/c(=C\c3ccc(O)c([N+](=O)[O-])c3)c(=O)n2C1c1ccccc1OC (stereo not drawn)	NSD2 inh 71.9 | Alpha artifact inactive
O=C(CN1CCOCC1)Nc1ccc(Oc2ccccc2)cc1	NSD2 inh 53 (no result: Vif imaging, Pemphigus Ab inh) | Alpha artifact inactive
COc1ccc(Cn2c(O)c(C=Nc3ccccc3C(=O)O)c3ccccc3c2=O)cc1	none
COc1ccc(/C=C/C(=O)NC(=S)Nc2cc3oc4ccccc4c3cc2OC)cc1	none
Cc1ccc(-n2c(C)c(C)c3c(N)ncnc32)cc1	NSD2 inh 66.8 | Alpha artifact inactive
Cc1ccc2[nH]c3c(c2c1)CN(C(=O)CN(C)CC1OCCO1)CC3	NSD2 inh 64 | Alpha artifact inactive
